Test results published in PubChem BioAssay.

experiment: basal MM1S mitochondrial membrane potential changes, profiling panel, cell-based, JC-1 fluorescence, 24 h, 100 nL compound (AID 1170); conditions: higher = more signal; further: test concentration not given here

Row | Structure (SMILES) | z-score
1 | NC(=O)NCC#Cc1ccc2c(c1)[C@]1(C(=O)N2)[C@H](C(=O)N2CCN(c3ncccn3)CC2)[C@H]2C(=O)O[C@H](c3ccccc3)[C@H](c3ccccc3)N2[C@@H]1c1ccc(O)cc1 | 0.247
2 | COc1ccc(C#Cc2ccc3c(c2)[C@]2(C(=O)N3)[C@H](c3ccc(O)cc3)N3[C@H](c4ccccc4)[C@H](c4ccccc4)OC(=O)[C@H]3[C@@H]2C(=O)Nc2nc3ccccc3s2)cc1 | 0.0506
3 | COCCCNC(=O)[C@@]1(Sc2ccc(C)cc2)CC(=O)N(C2Cc3ccccc3C2)[C@@H]1c1ccc(CO)cc1 | -1.59
4 | CCC1=C2CN(Cc3ccccc3)[C@@H](C(=O)Cc3ccccc3)C2C=CCC1 (stereo partly specified) | -0.948
5 | CCOC(=O)C1=C[C@@H](C(C)(C)C)N(S(=O)(=O)c2ccc(C)cc2)[C@H]1c1cccc2ccccc12 | -0.541
6 | C=CCC(OC(C)=O)[C@@H]1[C@@H](N(Cc2cc3ccccc3o2)C(=O)Cc2ccc(F)cc2)c2cc(OCCCO)ccc2N1C(=O)Cc1ccc2ccccc2c1 (stereo partly specified) | 1.19
7 | COC(=O)[C@@]1(Cc2ccc(OC)cc2)[C@H]2c3cc(C(=O)N4CCCC4)n(CCc4c[nH]c5ccc(OC)cc45)c3C[C@H]2CN1C(=O)c1ccccc1 | -1.86
8 | COC(=O)[C@@]1(Cc2ccc(OC)cc2)[C@H]2c3cc(C(=O)N(C)C)n(Cc4ccc(C)o4)c3C[C@H]2CN1C(=O)c1ccccc1 | -3.01
9 | CC(C)c1ccc(NN2C(C(O)c3ccc(F)cc3)C=CC3C(=O)N(c4ccccc4)C(=O)C32)cc1 (stereo unspecified) | -0.958
10 | COc1cc2c(cc1O)C(C1CC1)N(C)CC2 (stereo unspecified) | 1.87
11 | CCCCN1CC=CC23O[C@@H]4/C=C\CCCOC(=O)C4[C@H]2C(=O)N(CCO)[C@@H]3C1=O (stereo partly specified) | 1.39
12 | COCCCNC(=O)[C@@]1(CCC(=O)OC(C)(C)C)N=C(c2ccc(OCCCO)cc2)O[C@H]1c1ccccc1N=[N+]=[N-] | -0.386
13 | CS(=O)(=O)CCOC(=O)C1=CC(c2ccc(CO)cc2)=CC(C2CC2)N(Cc2sc3ccccc3c2Cl)C=C1C(=O)OCCS(C)(=O)=O (stereo unspecified) | -1.87
14 | COCCOC(=O)N1C(=O)[C@@]2(c3ccccc31)[C@H](C(=O)NC[C@H](O)c1ccccc1)[C@H]1C(=O)O[C@H](c3ccccc3)[C@H](c3ccccc3)N1[C@@H]2c1ccc(O)cc1 | -0.0503
15 | CN(C)C(=O)[C@]1(Cc2ccccc2CN=[N+]=[N-])N=C(c2ccc(OCCCO)cc2)O[C@@H]1c1ccccc1 | -1.37
16 | COc1cc(OC)c(C(O)C2C=CC3C(=O)N(Cc4ccccc4)C(=O)C3N2n2cnnc2)cc1Br (stereo unspecified) | -0.395
17 | C=C[C@H](C)[C@H](OC(=O)Nc1ccc(SC)cc1)c1ccc(OCCO)cc1 | -0.72
18 | CCOC(=O)C1=C[C@@H](C(C)C)N(S(=O)(=O)c2ccc(C)cc2)[C@H]1c1ccc(C(F)(F)F)cc1 | -0.446

Row | Structure (SMILES) | z-score
19 | CCOC(=O)C[C@H]1[C@H](OC(=O)c2ccc(-c3ccccc3)cc2)[C@@H](NC(=O)CC(C)C)c2cc(OCCCO)ccc2N1C(=O)c1ccc2ccccc2n1 | -0.411
20 | COc1cccc(C)c1NC(=O)O[C@H]1[C@H](OC(=O)Nc2ccccc2-c2ccccc2)[C@H](OC(=O)Nc2ccccc2-c2ccccc2)[C@@H](OC)O[C@@H]1CO | 0.143
21 | C=C(COC)C(=O)CC[C@@H](OC(C)=O)c1cccc(OCCO)c1 | -0.274
22 | C=CCNC(=O)[C@@H]1[C@H]2C(=O)O[C@H](c3ccccc3)[C@H](c3ccccc3)N2[C@H](c2ccc(OCCO)cc2)[C@@]12C(=O)N(C(=O)OCCOC)c1ccc(C#Cc3ccc(OC)cc3)cc12 | -0.82
23 | CCCNC(=O)[C@@]1(C)c2ccccc2C(=O)N(c2ccc(C)cn2)[C@H]1c1ccc(CO)cc1 | 0.43
24 | CC(=O)NCCCC[C@@H]1NC(=O)[C@@H]2C[C@H](C(=O)NCCCCCN)[C@H](c3ccc(O)cc3)N2C1=O | 0.774
25 | CC1CC/C=C\[C@H]2OC34C=CCN(Cc5ccccc5)C(=O)[C@H]3N(C(CO)C(C)C)C(=O)[C@@H]4C2C(=O)O1 (stereo partly specified) | -0.0133
26 | COc1ccc(CCNC(=O)[C@@]2(c3ccc([N+](=O)[O-])cc3)CC(=O)N(C3CCCCC3)[C@@H]2c2ccc(CO)cc2)cc1 | 0.954
27 | C=CCC(OC(C)=O)[C@@H]1[C@@H](N(Cc2cccc3ccccc23)C(=O)Cc2ccc(OC)cc2)c2cc(OCCCO)ccc2N1C(=O)c1ccc(-c2ccccc2)cc1 (stereo partly specified) | 0.621
28 | COc1ccc([Si](C)(C)[C@@H]2[C@@H](CCO)O[C@]3(C(=O)N(Cc4ccccc4)c4ccc(NC(=O)[C@H](C)O)cc43)[C@H]2C)cc1 | -2.15
29 | [N-]=[N+]=Nc1ccccc1[C@@H]1OC(c2ccc(OCCCO)cc2)=N[C@]1(Cc1ccccc1)C(=O)O | -0.883
30 | COc1ccc([C@H]2OC[C@@H]3C[C@H](Cc4ccccc4)C(=O)N32)cc1 | -0.393
31 | CC(C)N1CC=CC23O[C@@H]4C=CCCOC(=O)C4[C@H]2C(=O)N(CCCO)[C@@H]3C1=O (stereo partly specified) | -0.438
32 | COc1ccc([Si](C)(C)[C@@H]2[C@@H](CCO)O[C@]3(C(=O)N(Cc4cccc(NC(=O)[C@H](C)O)c4)c4ccccc43)[C@H]2C)cc1 | -2.24
33 | NCCCCCNC(=O)[C@@H]1C[C@@H]2C(=O)N[C@@H](CCCCN)C(=O)N2[C@@H]1c1ccc(O)cc1 | -1.14
34 | C=CCN1Cc2ccccc2[C@@H]2OC(c3ccc(OCCCO)cc3)=N[C@]2(CC=C)C1=O | 0.278
35 | C=CCNC(=O)[C@@H]1[C@H]2C(=O)O[C@H](c3ccccc3)[C@H](c3ccccc3)N2[C@H](c2ccccc2OCCO)[C@@]12C(=O)N(C(=O)OCCOC)c1ccc(C#CC3(O)CCCCCC3)cc12 | -0.761
36 | CC(C)N1C(=O)c2ccccc2[C@@H](C(=O)NCCN2CCOCC2)[C@@H]1c1ccc(CO)cc1 | 0.113
